# Target: T1, Methionyl-tRNA synthetase, putative (Leishmania donovani (strain BPK282A1)) (UniProt E9BF75)
# T1 sequence (whole entry): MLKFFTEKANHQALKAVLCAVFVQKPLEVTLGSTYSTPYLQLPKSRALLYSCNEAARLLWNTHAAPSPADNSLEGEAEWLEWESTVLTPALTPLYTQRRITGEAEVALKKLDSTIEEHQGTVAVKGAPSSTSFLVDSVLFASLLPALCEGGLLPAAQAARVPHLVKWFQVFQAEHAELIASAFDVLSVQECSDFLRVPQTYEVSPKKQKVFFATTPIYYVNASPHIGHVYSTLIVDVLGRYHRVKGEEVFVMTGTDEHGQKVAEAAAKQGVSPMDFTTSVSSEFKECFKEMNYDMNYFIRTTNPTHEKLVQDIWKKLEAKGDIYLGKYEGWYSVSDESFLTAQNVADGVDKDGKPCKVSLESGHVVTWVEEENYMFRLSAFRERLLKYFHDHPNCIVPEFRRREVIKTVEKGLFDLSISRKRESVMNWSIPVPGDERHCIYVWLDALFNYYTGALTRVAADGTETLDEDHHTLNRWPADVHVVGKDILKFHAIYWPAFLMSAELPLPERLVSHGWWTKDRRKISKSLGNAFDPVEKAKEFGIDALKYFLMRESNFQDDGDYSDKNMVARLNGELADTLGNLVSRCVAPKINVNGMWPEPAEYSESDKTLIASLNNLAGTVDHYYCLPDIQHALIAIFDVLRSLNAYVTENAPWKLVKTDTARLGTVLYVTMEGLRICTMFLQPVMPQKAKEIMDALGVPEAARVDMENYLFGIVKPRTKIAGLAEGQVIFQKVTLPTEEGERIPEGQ
# Assay: Leishmania donovani Methionine tRNA synthetase (LdMetRS):v7. Dose response assay
# Assay type: functional
# Parameters: conc 80 nM, time 150 minutes
compound,measurement,setting,value
Cc1nc(N(C)Cc2cccnc2)c2c(C)c(C)sc2n1,PXC50,MAX_EFFECT 19.78609626,< 4
same,PXC50,MAX_EFFECT 20.76502732,< 4
CN(C)C(=O)CNC(=O)c1ccc2ccc(N(C)CC3CC3)n2c1,PXC50,MAX_EFFECT 21.76870748,< 4
same,PXC50,MAX_EFFECT 29.90654206,< 4
CN(C)C(=O)N1CCN(c2ccc3ncc(-c4ccc5onc(N)c5c4)n3n2)CC1,PXC50,MAX_EFFECT 21.88295165,< 4
same,PXC50,MAX_EFFECT 25.43859649,< 4
CCc1cc2c(NC(C(=O)O)C(C)C)nc(-c3ccccc3)nc2s1 (stereo not given),PXC50,MAX_EFFECT 27.80748663,< 4
same,PXC50,MAX_EFFECT 31.69398907,< 4
Cc1sc2nc(CN3CCCC3)nc(NC3CCCC3)c2c1C,PXC50,MAX_EFFECT 34.69387755,< 4
same,PXC50,MAX_EFFECT 40.15151515,< 4
CCN(CC)c1ccc2ccc(C(=O)N(CCOC)CCOC)cn12,PXC50,MAX_EFFECT 40.55555556,< 4
same,PXC50,MAX_EFFECT 42.72300469,< 4
CCOC(=O)N1CCN(c2nc(-n3nc(C)cc3C)nc3sc4c(c23)CCCC4)CC1,PXC50,MAX_EFFECT 10.41666667,< 4
same,PXC50,MAX_EFFECT 12.71929825,< 4
COC(=O)CN(C)c1nc(-c2cccs2)nc2sc(C)c(C)c12,PXC50,MAX_EFFECT 23.66412214,< 4
same,PXC50,MAX_EFFECT 24.93702771,< 4
Cc1sc2nc(CN3CCOCC3)nc(NCCO)c2c1C,PXC50,MAX_EFFECT 7.650273224,< 4
same,PXC50,MAX_EFFECT 8.021390374,< 4
Cc1sc2nc(C(F)(F)F)nc(N3CCCN(C)CC3)c2c1C,PXC50,MAX_EFFECT 3.916449086,< 4
same,PXC50,MAX_EFFECT 8.877284595,< 4
FC(F)(F)c1nc(N2CCCCCC2)nc2c1CCCCC2,PXC50,MAX_EFFECT 4.325699746,< 4
same,PXC50,MAX_EFFECT 5.793450882,< 4
Cc1nc(NCc2cccnc2)c2c3c(sc2n1)CCC3,PXC50,MAX_EFFECT 6.361323155,< 4
same,PXC50,MAX_EFFECT 13.85390428,< 4
Cn1ccnc1CN1CCC(F)(F)C2(CCN(c3cnccn3)C2)C1 (stereo not given),PXC50,MAX_EFFECT 2.816901408,< 4
same,PXC50,MAX_EFFECT 9.074074074,< 4
Cc1nc(N2CCCC(O)C2)c2c3c(sc2n1)CCCC3 (stereo not given),PXC50,MAX_EFFECT 9.649122807,< 4
same,PXC50,MAX_EFFECT 16.66666667,< 4
Cc1nnc(NCC2(c3ccccc3)CCOCC2)c(C#N)c1C,PXC50,MAX_EFFECT 7.981220657,< 4
same,PXC50,MAX_EFFECT 16.48148148,< 4
CS(=O)(=O)N1CCN(c2cnc3ncc(C(=O)NC4CCCC4)cn23)CC1,PXC50,MAX_EFFECT 3.624733475,< 4
same,PXC50,MAX_EFFECT 4.761904762,< 4
Cc1ccc(-c2cc(C(F)(F)F)nc(N3CCOCC3)n2)s1,PXC50,MAX_EFFECT 10.18276762,< 4
same,PXC50,MAX_EFFECT 14.09921671,< 4
O=C(CO)N1CCC(F)(F)C2(CCN(c3ccccc3)C2)C1 (stereo not given),PXC50,MAX_EFFECT 15.37037037,< 4
same,PXC50,MAX_EFFECT 18.30985915,< 4
Cc1c(-c2cc(C(F)(F)F)nc(N3CCC(N)CC3)n2)cnn1C,PXC50,MAX_EFFECT 7.485604607,< 4
same,PXC50,MAX_EFFECT 8.133971292,< 4
Cc1cc(C)n(-c2nc(NC3CCCC3)c3c4c(sc3n2)CCCC4)n1,PXC50,MAX_EFFECT 22.91666667,< 4
same,PXC50,MAX_EFFECT 34.21052632,< 4
CCc1nc(NCc2ccccn2)c2cc(CC)sc2n1,PXC50,MAX_EFFECT 4.176904177,< 4
same,PXC50,MAX_EFFECT 4.522613065,< 4
O=C(c1cnccn1)N1CCC(F)(F)C2(CCN(c3ccccn3)C2)C1 (stereo not given),PXC50,MAX_EFFECT 7.962962963,< 4
same,PXC50,MAX_EFFECT 7.981220657,< 4
CC(C)C[C@H](N)C(=O)Nc1cccnc1Oc1ccc(Cl)cc1,PXC50,MAX_EFFECT 2.186878728,< 4
same,PXC50,MAX_EFFECT 7.568807339,< 4
COc1ccc(-c2cc(C(F)(F)F)nc(N3CCN(C)CC3)n2)cc1,PXC50,MAX_EFFECT 16.41414141,< 4
same,PXC50,MAX_EFFECT 20.40816327,< 4
CCC(CO)Nc1nc(CSc2ccccc2)nc2sc(C)c(C)c12 (stereo not given),PXC50,MAX_EFFECT 23.49726776,< 4
same,PXC50,MAX_EFFECT 24.06417112,< 4
CN(C)C(=O)C1CCN(c2cncc(-n3cccn3)n2)CC1,PXC50,MAX_EFFECT 5.700712589,< 4
same,PXC50,MAX_EFFECT 11.44366197,< 4
CC(C)(CN)COc1cccc(F)c1Oc1ccc(Cl)cc1,PXC50,MAX_EFFECT 16.84434968,< 4
same,PXC50,MAX_EFFECT 20.08281573,< 4
O=C(c1c[nH]cn1)N1CCC(F)(F)C2(CCN(c3cnccn3)C2)C1 (stereo not given),PXC50,MAX_EFFECT 1.584507042,< 4
same,PXC50,MAX_EFFECT 3.800475059,< 4
Cc1sc2nc(-c3cccs3)nc(N3CCNC(=O)C3)c2c1C,PXC50,MAX_EFFECT 4.8,< 4
same,PXC50,MAX_EFFECT 8.994708995,< 4
CS(=O)(=O)N1CCN(c2ccc3ncc(C(=O)NC4CCCC4)cn23)CC1,PXC50,MAX_EFFECT 7.456140351,< 4
same,PXC50,MAX_EFFECT 9.895833333,< 4
